# High-throughput results from PubChem.
# PABP1 MLLE inh: inhibitors of microRNA-mediated deadenylation, human PABP1 MLLE binding; inhibition, % at 20 µM; AID 588489; 360,000 compounds, 0.36% hits; GST-MLLE / FITC-PAM2 fluorescence polarization; P11940; in the data active = inhibition above about 35%, passing the limit was not always enough
# PABP polyA inh: blocks human PABP binding to poly(A) RNA. P11940. fluorescence polarization. inhibition, % at 35 µM. 290,000 compounds, 1% hits. AID 2014;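 also: calls also rest on retests at 20 µM and on dose response follow-up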
# NRP1-CendR mod: modulators of CendR peptide binding to human neuropilin-1; O14786; FAM-RPARPAR peptide binding to NRP-1, fluorescence polarization; inhibition, % at 25 µM; 360,000 compounds, 0.85% hits;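 active = inhibition or corrected inhibition above about 18%, plus a signal ratio from 0.5 to 1.5, limit read from the data, passing the limit was not always enough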
# eIF4H inh: inhibitors of RNA binding by human eIF4H. Q15056. eIF4H fluorescence polarization binding assay. inhibition, % at 35 µM. 290,000 compounds, 0.94% hits. AID 2012;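 also: calls also rest on retests at 20 µM and on dose response follow-up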
# Numbers stand for hits; – = inactive; ? = inconclusive; · = not tested or not shown. A selection: hits, their analogues and other compounds. The true share with any hit is near 2.1%. Unless noted, no rule for the calls is given here.
SMILES,PABP1 MLLE inh,PABP polyA inh,NRP1-CendR mod,eIF4H inh
Cc1ccc(-n2c(O)c(C=Nc3ccc(S(=O)(=O)N(C)C)cc3)c(=O)[nH]c2=O)cc1,–,125,–,?
O=C(O)Cn1cc(/C=C2\C(=O)NC(=O)N(Cc3ccco3)C2=O)c2ccccc21,–,127,–,?
O=[N+]([O-])c1ccc(C(c2ccc([N+](=O)[O-])cc2)c2ccc([N+](=O)[O-])cc2)cc1,–,·,–,·
COc1c(O)cc2c(c1OC)-c1ccc(SC)c(=O)cc1C(NC(C)=O)CC2 (stereo unspecified),–,·,–,·
O=C1CC(=O)N(c2cccc(F)c2)C(=O)N1,–,–,–,–
COc1ccccc1CNCCc1cccc(Cl)c1,–,·,–,·
Nc1ccc2ccc3cccc[n+]3c2c1,–,?,–,?
Cc1ccc2c(c1Cl)NC(C(=O)O)C1CC(Sc3ccccc3[N+](=O)[O-])C(Cl)C21 (stereo unspecified),–,62,–,87
CN(C)c1ccc(C=C2C(=O)NC(=S)NC2=O)cc1[N+](=O)[O-],40,–,–,–
CCCCCN1C(=O)c2cc(OC)ccc2[C@@]2(C(=O)OCC)Cc3cc(Cl)ccc3[C@@H]12,·,·,–,·
O=c1[nH]c(=O)n(-c2cccc(Cl)c2)c(O)c1/C=N/c1ccccn1,–,63,–,85
Cc1ccc(N=Cc2c(O)n(-c3ccc(C)cc3)c(=O)[nH]c2=O)cc1,–,·,–,·
O=C(O)c1cccc2c1NC(c1cccc([N+](=O)[O-])c1)C1CC(Sc3ccccc3[N+](=O)[O-])C(Cl)C21 (stereo unspecified),–,–,–,82
CN(C)C1C(=O)C(C(N)=O)=C(O)C2(O)C(=O)C3=C(O)c4c(O)cccc4C(C)(O)C3CC12 (stereo unspecified),–,56,–,81
CNC(=O)O/N=C/c1nn(C(=O)C(C)(C)C)cc1Br,–,–,–,–
N#CC1c2ccccc2-n2nncc2CN1S(=O)(=O)c1ccc(Cl)cc1 (stereo unspecified),–,·,–,·
COc1ccc2c(c1)C1(C)CCN(C)CC(C1)C2O (stereo unspecified),–,·,–,·
CC(=O)OC1C(O)C2=C3C4(C)C1C(C)(C)C(=O)CC4C3(O)C(OC(C)=O)C1(CC1C)C2=O (stereo unspecified),·,·,–,·
Cn1cnc([N+](=O)[O-])c1Sc1ccc([N+](=O)[O-])cc1,47,–,–,–
O=c1[nH]c(=O)n(-c2ccc(F)cc2)c(O)c1C=Nc1ccccc1N1CCCC1,–,77,–,64
Cc1c(-c2cccc(Cl)c2)nc2ccccc2c1C(=O)N1CCC2(CC1)OCCO2,–,–,–,–
CCOP(=O)(Cc1cc(C(C)=O)c(C)o1)OCC,40,–,–,–
O=C1NC(=S)NC(=O)C1=Cc1cccc2cc3ccccc3cc12,40,–,–,–
Cn1cccc1/C=C1\C(=O)NC(=O)N(Cc2ccccc2)C1=O,–,45,–,?
Cn1cccc1/C=C1/C(=O)NC(=O)N(Cc2ccc(F)cc2)C1=O,–,22,–,?
CCC(C)c1cnc(CC(C)C)c(=O)n1O (stereo unspecified),–,·,–,·
